# Screens: PubChem, National Center for Advancing Translational Sciences (NCATS)
# Only some compounds are listed: those with a hit (about 15% of all), similar ones and a draw of the others.
# RORgamma inh: blocks mouse ROR gamma transcriptional activity; P51450; Potency, µM (highest dose often 53.6 µM), usual class: inhibitors; 5.4% of 310,000 active; Drosophila S2 Gal4-RORgamma UAS-luciferase reporter, 20 h; note: nearly all actives have a fitted effect of over 60% in size
#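 Compounds are pin-transferred onto Drosophila Schneider cells expressing a copper-inducible Gal4–ROR gamma transactivation domain fusion. After 1 hr, copper sulfate is added to 700 uM final; luciferase is read 20 hr later.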
# 12-LOX inh: inhibitors of human 12S-lipoxygenase ALOX12; Potency, µM (titrated, usually from 108 µM), actives largely listed as inhibitors; 1.1% of 580,000 active; P18054; purified 12hLO, xylenol orange hydroperoxide absorbance; AID 1671190
#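 Hydroperoxide product was detected by ferrous iron/xylenol orange as the 573 to 405 nm absorbance ratio. Arachidonic acid at 40 uM (final) was turned over for 30 min at room temperature by 150 nM human 12hLO, pH 7.0 Hepes buffer, after 15 min compound preincubation.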
# DT40 TDP1 CPT: DT40-hTDP1 cell growth loss with CPT; chicken DT40 Tdp1-/-;hTDP1 cells + 20 nM CPT, ATP luminescence, 48 h; Potency, µM (doses to about 46.2 µM), hits mostly inhibitors; 12% of 420,000 active; note: nearly all actives have a fitted effect of over 55% in size
#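 Chicken DT40 Tdp1-/- cells stably complemented with human TDP1 were seeded at 400 cells/well in medium containing 20 nM camptothecin, exposed to pin-transferred compounds, and grown at 37 °C for at least 48 hr. Viability was read as ATP luminescence.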
# TDP1 cell noCPT: qHTS for Inhibitors of human tyrosyl-DNA phosphodiesterase 1 (TDP1): qHTS in cells in absence of CPT; DT40 Tdp1-/- hTDP1 cells, no CPT, ATP luminescence, 48 h; Potency, µM (highest dose often 46.2 µM), usual class: inhibitors; 15% of 420,000 active; note: nearly all actives have a fitted effect of over 55% in size
#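 Growth kinetics read by CellTiter-Glo luminescence after ≥48 hr at 37 °C. Cells: DT40 Tdp1-/- stably carrying human TDP1, 400 per well, compound exposure in the absence of CPT (DMSO vehicle).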
# Gal4-VP16 FLuc: inhibits Gal4-VP16 luciferase reporter, ROR gamma counter-screen; Drosophila S2 Gal4-VP16 UAS-luciferase, luminescence, 20 h; 3.5% of 310,000 active; Potency, µM (top dose mostly 53.6 µM), most hits filed as inhibitors;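 note: Gal4-VP16 expression switched on by copper sulfate through the metallothionein promoter; nearly all actives have a fitted effect of over 50% in size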
# ELG1 repair inh: inhibitors of ELG1-dependent DNA repair in HEK293T cells | HEK293T ELG1-luciferase reporter, luminescence, 16 h; DNA damage induced by 5-fluorouridine | Potency, µM (titrated, usually from 46.1 µM), hits mostly inhibitors | 2.3% of 330,000 active; note: nearly all actives have a fitted effect of over 55% in size
#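 5-Fluorouridine DNA damage + compound/DMSO, 2,000 cells/well, 16 h, 37 °C/5% CO2. ONE-Glo, 30 min RT, luminescence. Readout = decrease in reporter signal.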
# Hits are given with their value; n = inactive; u = inconclusive; x = no result shown; ! = not active in a repeat; [ ] = remark or other dose. Calls come from the whole dose curve; as a rule, active = well fitted curve in the direction sought with a large enough effect; inconclusive = small, poorly fitted or top-dose-only effect, or another doubt; inactive = no such curve, though single readings can be large; an effect the other way counts as inactive or inconclusive.
SMILES,RORgamma inh,12-LOX inh,DT40 TDP1 CPT,TDP1 cell noCPT,Gal4-VP16 FLuc,ELG1 repair inh
CCN1CCCC1CNC(=O)Cn1nc2c(cc1=O)CCCC2 (centres undefined),x,n,x,x,x,x
Cc1cccc(C)c1NC(=O)CN1CCCN(c2ccc(C(F)(F)F)cn2)CC1,x,n,x,x,x,x
Cc1cccc(NC(=O)COc2ccc3c(C)cc(=O)oc3c2)c1,x,n,x,x,x,x
O=C(Cc1cccs1)Nc1nnc(CCc2ccccc2)s1,n,n,n,n,n,n
COc1cc(COc2ccc(C(C)=O)cc2)c(OC)cc1Br,x,n,x,x,x,x
CCCN(CCC)S(=O)(=O)c1ccc(C(=O)Nc2nc3c(s2)CCc2ccccc2-3)cc1,u,n,16µM,15µM,n,u
O=[S+]1([O-])NCC2(CCN(Cc3ccc(OC(F)(F)F)cc3)C2)Nc2ccccc21 (centres undefined),x,n,x,x,x,x
O=C(NCCc1nc2ccccc2n1CCC1CCCCC1)c1ccco1,x,n,x,x,x,x
O=C(NC1CCC(C(F)(F)F)CC1)C1CCCCC1 (centres undefined),x,n,x,x,x,x
O=[N+]([O-])c1ccccc1S(=O)(=O)Nc1ccc(S(=O)(=O)Nc2nccs2)cc1,n,u,u,16.4µM,n,n
O=C(O)c1ccc(COc2ccccc2/C=C2\NC(=O)N(Cc3ccccc3F)C2=O)cc1,n,u,u,u,n,u
C=C(C)CN1CCN(Cc2ccc(C#N)cc2)CC1,x,n,x,x,x,x
COc1ccccc1NS(=O)(=O)c1cccc(NC(=O)c2ccc3ccccc3n2)c1,u,n,21µM,16µM,u,18µM
COc1cccc2c1O/C(=N\O)C(C(=O)Nc1ccc(C)cc1)C2 (centres undefined),n,n,5.8µM,5.2µM,n,n
Cc1cccc(OCC(=O)Nc2ccccc2N2CCCCC2)c1,n,u,12µM,u,n,n
CCCc1ccc(NC(=O)c2ccc3c(c2)NC(=O)CS3)cc1,x,n,x,x,x,x
Cc1[nH]c2ccccc2c1/C=N/NC(=O)c1cc(-c2ccncc2)nc2ccccc12,n,n,5.8µM,5.2µM,n,u
COc1cccc(OC)c1OCCNC[C@@H]1COc2ccccc2O1,n,u,27µM,27µM,n,x
Nc1nc(OCc2ccccc2)c2[nH]cnc2n1,x,n,n,n,x,x
COc1ccc2c(c1)c1ccccc1n2C,n,n,n,u,n,u
Cc1ccc(C)c(N2CCN(CCCNC(=O)c3ccc4nc(N5CCC(C)CC5)sc4c3)CC2)c1,x,u,14.6µM,9.2µM,x,x
CN1CCN(C2=Nc3cc(F)ccc3Cc3ccccc32)CC1,n,n,u,u,n,x
CC(=O)Nc1ccc(Sc2ccc([N+](=O)[O-])o2)cc1,x,u,2.6µM,2.6µM,x,x
CCCOc1ccc(F)cc1-c1cc(C(=O)NC2CCCCC2)[nH]n1,x,n,n,u,x,x
COc1cc(OC)c(OC)cc1C=Cc1ccc2ccccc2n1,x,u,16µM,15µM,x,x
COc1ccc(NC(=O)Cn2cc(S(=O)(=O)Cc3ccccc3)c3ccccc32)c(OC)c1,n,n,n,n,n,15µM
O=C(NCCc1nc2ccccc2n1CCCOc1ccccc1Cl)C1CCCCC1,x,x,10µM,7.1µM,x,x
CC(=O)NCCNc1nc(-c2cccc(NS(C)(=O)=O)c2)nc2ccccc12,n,2.2µM,u,n,n,x
O=C(c1cccc(CC2CCNCC2)c1)N1CCOCC(O)C1 (centres undefined),x,n,x,x,x,x
CCc1nc(SCC(=O)Nc2cc(OC)ccc2OC)c2c(C)c(C)sc2n1,n,n,18.4µM,25.9µM,n,u
